A number with no mark means an inactive call. Records with an inconclusive call do not appear. A call without a number means that no potency is given here. Activity calls are given as the source filed them. Unless noted, the call rests on the fitted dose curve.
How the values were obtained:
[1] = Nuclear factor erythroid 2-related factor 2/antioxidant responsive element (Nrf2/ARE) small molecule agonists: qHTS cell viability counter screen in human keratinocytes (AID 1919968; active means well fitted curve in the direction sought with a large enough effect in the repeat runs; an effect the other way counts as inactive or inconclusive; further: nearly all actives have a fitted effect of over 55% in size; further: potency means the concentration at half of the fitted maximal effect)
In short: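 Parallel cytotoxicity read: KeratinoSens HaCaT cells, compound treatment 23 h, viability by CellTiter-Fluor fluorescence 1 h post-reagent.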

[2] = Nuclear factor erythroid 2-related factor 2/antioxidant responsive element (Nrf2/ARE) small molecule agonists: luciferase reporter gene qHTS assay in human keratinocytes (AID 1919969); further: nearly all actives have a fitted effect of over 35% in size; further: potency means the concentration at half of the fitted maximal effect
[3] = molecular target: Gonadotropin-releasing hormone receptor (Homo sapiens) (UniProt P30968); experiment: Human gonadotropin-releasing hormone receptor (GnRHR) small molecule agonists, calcium flux assay in GnRHR-HEK293 cells (AID 1920063); further: nearly all actives have a fitted effect of over 35% in size
In short: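 Calcium flux, agonist mode, human GnRHR stably integrated in HEK293; dye 1 h at 37 C before compound; Ex/Em=480/540 kinetic read, 3 min; 15 concentrations, triplicate.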

[4] = molecular target: KiSS-1 receptor (Homo sapiens) (UniProt Q969F8); experiment: Human kisspeptin (KISS1R) small molecule agonists, calcium flux assay in KISS1R-HEK293 cells (AID 1920064; active means well fitted curve in the direction sought with a large enough effect in the repeat runs; an effect the other way counts as inactive or inconclusive)
In short: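 Triplicate 15-concentration series were applied to dye-loaded human KISS1R HEK293 cells, and agonist-evoked calcium fluorescence was captured for 3 min.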

[5] = p53 small molecule agonists, cell-based qHTS assay with human liver microsomes (AID 1963577)
In short: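 Fluorescence of the beta-lactamase reporter in p53RE-bla cells, detected with LiveBLAzer substrate (2 h, room temperature, dark), served as the read-out after 16 h compound exposure at 37 C with human liver microsomes and NADPH, each 0.5 mg/mL final.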

[6] = p53 small molecule agonists, cell-based qHTS assay with rat liver microsomes (AID 1963578)
In short: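 Cells carrying a p53 response element–beta-lactamase reporter were plated and rested 5 h, then dosed with compound in DMSO plus rat liver microsomes and NADPH, each at 0.5 mg/mL final. After 16 h at 37 C, LiveBLAzer substrate was added for 2 h.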

[7] = p53 small molecule agonists, cell-based qHTS assay with human liver microsomes: qHTS cell viability counter screen (AID 1963579); further: nearly all actives have a fitted effect of over 45% in size; further: potency means the concentration at half of the fitted maximal effect
In short: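 Cytotoxicity counter screen: p53RE-bla, 4,000 cells/well; 5 h settle, 37 C/5% CO2; cpd + HLM 0.5 mg/mL + NADPH 0.5 mg/mL (final); 16 h, 37 C; CellTiter-Glo, 30 min RT, luminescence.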

[8] = p53 small molecule agonists, cell-based qHTS assay with rat liver microsomes: qHTS cell viability counter screen (AID 1963580); further: nearly all actives have a fitted effect of over 45% in size
In short: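 Rat liver microsome (0.5 mg/mL final) and NADPH (0.5 mg/mL final) co-incubation with compounds for 16 h at 37 C on HCT-116 p53RE-bla cells; cytotoxicity taken from intracellular ATP luminescence.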

[9] = molecular target: 5-hydroxytryptamine receptor 2A (Homo sapiens) (UniProt P28223); experiment: 5-hydroxytryptamine receptor 2A (HTR2A) small molecule antagonists, cell-based qHTS assay (AID 1963586); further: nearly all actives have a fitted effect of over 45% in size
In short: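 CHO cells stably expressing human HTR2A were plated for 18 h at 37 C, then loaded with calcium dye for 1 h. Compounds were preincubated 5 min at room temperature before DOI (4 nM solution) was added. Kinetic fluorescence was read for 3 min.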

[10] = molecular target: Muscarinic acetylcholine receptor M1 (Homo sapiens) (UniProt P11229); experiment: Cholinergic receptor muscarinic 1 (CHRM1) small molecule antagonists, cell-based qHTS assay (AID 1963588); further: nearly all actives have a fitted effect of over 40% in size
In short: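 Compounds were tested at 15 concentrations in three independent runs. Dye-loaded CHRM1-CHO cells were exposed 5 min at room temperature before stimulation by acetylcholine added at 50nM. Intracellular calcium was read kinetically on FDSS for 3 min.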

[11] = molecular target: Muscarinic acetylcholine receptor M1 (Homo sapiens) (UniProt P11229); experiment: Cholinergic receptor muscarinic 1 (CHRM1) small molecule agonists, cell-based qHTS assay (AID 1963589); further: nearly all actives have a fitted effect of over 35% in size
In short: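 qHTS, 15-point titration, 3 independent runs: compounds pin-transferred onto dye-loaded CHRM1-CHO cells (human M1), calcium fluorescence followed every second to detect agonism.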

[12] = cAMP Responsive Elements (CRE) small molecule agonists, cell-based qHTS assay (AID 1963590)
In short: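 Quantitative HTS for CRE agonists: HEK 293T CRE-bla cells, overnight plating, 3 h compound incubation at 37 C/5% CO2, then 2 h room-temperature LiveBLAzer B/G FRET substrate loading.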

[13] = cAMP Responsive Elements (CRE) small molecule antagonists, cell-based qHTS assay (AID 1963591; active means well fitted inhibition curve with a large enough effect in the signal ratio in the repeat runs, not every such curve was filed as active; the % refers to the signal ratio; further: potency means the concentration at half of the fitted maximal effect)
In short: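 Fluorescence intensity from cleaved LiveBLAzer B/G substrate (2 h, room temperature) quantified CRE-bla activity in HEK 293T cells exposed 3 h to compound with 0.25 uM final NKH477.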

[14] = molecular target: Beta-2 adrenergic receptor (Homo sapiens) (UniProt P07550); experiment: Adrenergic beta2 receptor (ADRB2) small molecule antagonists, cell-based qHTS assay (AID 1963592); further: series mostly up to about 92 µM; nearly all actives have a fitted effect of over 50% in size
In short: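 Assay format: CHO-ADRB2 cells, 18-20hr seeding at 37C/5% CO2, then compound plus 1nM isoproterenol agonist mix for 0.5hr RT. Homogeneous time-resolved fluorescence cAMP detection after 1hr, expressed as 665/615 nm ratio.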

[15] = molecular target: D(2) dopamine receptor (Homo sapiens) (UniProt P14416); experiment: Dopamine D2 receptor (DRD2) small molecule agonists, cell-based qHTS assay (AID 1963594); further: nearly all actives have a fitted effect of over 35% in size
In short: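 cAMP accumulation in DRD2-HEK293 cells measured by HTRF after 1 h detection; compounds added 10 min before NKH477 (200nM […]) forskolin-analogue stimulation, 30 min at room temperature, with Ro20-1724 present at 0.1 mM final.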

[16] = molecular target: D(2) dopamine receptor (Homo sapiens) (UniProt P14416); experiment: Dopamine D2 receptor (DRD2) small molecule antagonists, cell-based qHTS assay (AID 1963595; active means well fitted inhibition curve with a large enough effect in the signal ratio in the repeat runs, with a control signal flat; the % refers to the signal ratio)
In short: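 Cells were plated and grown for 24 h at 37 °C. Ro20-1724 (0.1 mM final) went in first, then compound for 10 min. NKH477 (200 nM) with quinpirole (12 nM) followed for 30 min at RT, then HTRF detection reagents for 1 h.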

[17] = molecular target: 5-hydroxytryptamine receptor 2A (Homo sapiens) (UniProt P28223); experiment: 5-hydroxytryptamine receptor 2A (HTR2A) small molecule agonists, cell-based qHTS assay (AID 1963587); further: nearly all actives have a fitted effect of over 30% in size
In short: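 Kinetic calcium-flux fluorescence (2 min, 1 sec intervals) after compound addition in agonist mode. HTR2A-CHO cells were cultured 18 h, then dye-loaded 1 h at 37 C.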

[18] = p53 small molecule agonists, cell-based qHTS assay: qHTS cell viability counter screen (AID 1963581); further: nearly all actives have a fitted effect of over 45% in size
In short: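 Multiplexed with the reporter read, a CellTiter-Glo step (30 min, room temperature) gauges ATP-based viability of HCT-116 p53RE-bla cells after 16 h compound incubation at 37 C.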

[19] = p53 small molecule agonists, cell-based qHTS assay (AID 1963582; active means well fitted activation curve with a large enough effect in the signal ratio in the repeat runs, not every such curve was filed as active; the % refers to the signal ratio)
In short: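 Beta-lactamase reporter cells (p53RE-bla) treated with compounds for 16 h at 37 C; FRET substrate, 2 h, room temperature; fluorescence intensity.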

[20] = G protein-coupled receptor (GPCR) small molecule agonists, calcium flux assay: HEK293 wild type cell line counter screen (AID 1920065)
In short: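 Non-specific calcium responders were flagged by adding DMSO-dissolved compounds to dye-loaded cells and reading 480/540 nm fluorescence each second for 3 min; ATP served as positive control.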

KiSS-1 receptor (Homo sapiens), sequence (Q969F8 whole entry, looked up): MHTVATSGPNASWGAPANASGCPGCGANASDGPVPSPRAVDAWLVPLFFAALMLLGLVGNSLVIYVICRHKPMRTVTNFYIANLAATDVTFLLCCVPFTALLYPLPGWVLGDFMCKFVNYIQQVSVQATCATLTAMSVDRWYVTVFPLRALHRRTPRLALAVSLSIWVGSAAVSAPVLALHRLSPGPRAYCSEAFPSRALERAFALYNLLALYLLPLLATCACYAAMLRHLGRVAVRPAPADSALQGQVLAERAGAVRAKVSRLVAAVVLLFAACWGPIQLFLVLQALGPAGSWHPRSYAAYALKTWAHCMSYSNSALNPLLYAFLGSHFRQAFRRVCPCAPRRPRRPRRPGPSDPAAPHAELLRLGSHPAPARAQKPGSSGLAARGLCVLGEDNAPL
5-hydroxytryptamine receptor 2A (Homo sapiens), sequence (P28223 whole entry, looked up): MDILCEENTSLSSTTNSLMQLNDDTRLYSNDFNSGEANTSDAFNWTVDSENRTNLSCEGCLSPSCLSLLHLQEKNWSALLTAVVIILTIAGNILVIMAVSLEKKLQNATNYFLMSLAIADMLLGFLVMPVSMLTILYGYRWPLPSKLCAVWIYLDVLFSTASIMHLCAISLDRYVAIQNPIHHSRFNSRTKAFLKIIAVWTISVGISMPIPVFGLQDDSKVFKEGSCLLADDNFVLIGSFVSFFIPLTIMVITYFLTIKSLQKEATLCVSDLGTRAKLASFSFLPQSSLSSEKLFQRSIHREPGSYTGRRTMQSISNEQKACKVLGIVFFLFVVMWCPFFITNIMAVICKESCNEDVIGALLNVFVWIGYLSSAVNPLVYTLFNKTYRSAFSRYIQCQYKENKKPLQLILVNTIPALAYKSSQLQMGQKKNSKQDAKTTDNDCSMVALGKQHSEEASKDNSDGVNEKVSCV
Beta-2 adrenergic receptor (Homo sapiens), sequence (P07550 whole entry, looked up): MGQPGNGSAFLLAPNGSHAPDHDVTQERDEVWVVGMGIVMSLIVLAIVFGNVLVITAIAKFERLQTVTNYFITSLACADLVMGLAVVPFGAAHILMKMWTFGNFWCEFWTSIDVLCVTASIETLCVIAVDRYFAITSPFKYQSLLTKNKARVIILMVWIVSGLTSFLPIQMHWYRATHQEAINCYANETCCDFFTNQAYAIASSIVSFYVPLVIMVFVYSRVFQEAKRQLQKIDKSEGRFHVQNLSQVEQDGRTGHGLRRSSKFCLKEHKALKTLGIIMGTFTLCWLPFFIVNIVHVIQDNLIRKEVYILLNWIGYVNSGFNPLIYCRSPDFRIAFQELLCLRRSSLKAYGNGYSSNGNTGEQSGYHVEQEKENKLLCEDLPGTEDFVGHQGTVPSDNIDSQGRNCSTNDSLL
Muscarinic acetylcholine receptor M1 (Homo sapiens), sequence (P11229 whole entry, looked up): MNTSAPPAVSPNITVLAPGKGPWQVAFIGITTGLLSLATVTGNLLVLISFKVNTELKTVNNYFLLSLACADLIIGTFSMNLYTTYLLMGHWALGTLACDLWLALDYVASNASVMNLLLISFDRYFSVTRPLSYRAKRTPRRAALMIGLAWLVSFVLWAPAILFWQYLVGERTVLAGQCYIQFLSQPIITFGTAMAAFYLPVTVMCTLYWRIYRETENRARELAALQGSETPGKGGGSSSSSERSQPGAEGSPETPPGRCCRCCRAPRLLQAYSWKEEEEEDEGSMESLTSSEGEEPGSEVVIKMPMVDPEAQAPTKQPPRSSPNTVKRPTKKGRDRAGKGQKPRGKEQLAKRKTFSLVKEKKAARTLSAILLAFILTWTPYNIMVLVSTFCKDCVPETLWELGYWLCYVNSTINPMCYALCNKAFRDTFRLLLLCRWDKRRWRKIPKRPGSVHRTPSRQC
Gonadotropin-releasing hormone receptor (Homo sapiens), sequence (P30968 whole entry, looked up): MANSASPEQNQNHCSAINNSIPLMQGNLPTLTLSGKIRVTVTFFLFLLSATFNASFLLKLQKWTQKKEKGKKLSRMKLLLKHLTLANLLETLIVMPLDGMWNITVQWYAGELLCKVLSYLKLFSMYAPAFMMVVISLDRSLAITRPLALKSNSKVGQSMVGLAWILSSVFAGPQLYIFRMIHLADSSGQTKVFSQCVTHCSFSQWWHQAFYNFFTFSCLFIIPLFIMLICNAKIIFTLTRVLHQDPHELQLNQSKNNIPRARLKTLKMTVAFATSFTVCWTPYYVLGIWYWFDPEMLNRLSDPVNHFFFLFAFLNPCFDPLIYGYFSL
D(2) dopamine receptor (Homo sapiens), sequence (P14416 whole entry, looked up): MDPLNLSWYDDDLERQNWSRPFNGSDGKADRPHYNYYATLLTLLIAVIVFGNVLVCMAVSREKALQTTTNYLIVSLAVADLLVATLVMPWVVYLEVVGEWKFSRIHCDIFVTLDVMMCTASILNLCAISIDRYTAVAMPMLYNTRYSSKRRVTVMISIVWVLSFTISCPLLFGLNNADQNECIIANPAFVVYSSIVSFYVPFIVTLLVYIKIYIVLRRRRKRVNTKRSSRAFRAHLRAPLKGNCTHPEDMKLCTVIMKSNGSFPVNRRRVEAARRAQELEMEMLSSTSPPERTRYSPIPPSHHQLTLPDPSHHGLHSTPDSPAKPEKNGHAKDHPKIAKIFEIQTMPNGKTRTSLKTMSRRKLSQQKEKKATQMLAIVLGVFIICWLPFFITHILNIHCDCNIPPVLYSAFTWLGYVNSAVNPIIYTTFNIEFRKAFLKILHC

Row | SMILES | Potency [1] | Potency [2] | Potency [3] | outcome [4] | Potency [5] | Potency [6] | Potency [7] | Potency [8] | Potency [9] | Potency [10] | Potency [11] | Potency [12] | Potency [13] | Potency [14] | Potency [15] | Potency [16] | Potency [17] | Potency [18] | Potency [19] | outcome [20]
1 | COCCOCCOCCOC | inactive | inactive | inactive | inactive | inactive | inactive | inactive | inactive | inactive | inactive | inactive | inactive | inactive | inactive | inactive | inactive | – | – | – | –
2 | CN(C)c1ccc(C(c2ccccc2)c2ccc(N(C)C)cc2)cc1 | inactive | inactive | inactive | inactive | inactive | inactive | inactive | inactive | – | – | inactive | inactive | inactive | – | inactive | – | inactive | – | – | –
3 | c1ccc(CN(CC2=NCCN2)c2ccccc2)cc1 | inactive | inactive | inactive | inactive | inactive | inactive | inactive | inactive | – | inactive | inactive | inactive | inactive | inactive | inactive | inactive | inactive | inactive | – | –
4 | Nc1ccc(S(=O)(=O)NC(=O)c2ccccc2)cc1 | inactive | inactive | inactive | inactive | inactive | inactive | inactive | inactive | – | – | – | – | inactive | inactive | inactive | inactive | – | inactive | inactive | –
5 | CN(C)CCC[C@@]1(c2ccc(F)cc2)OCc2cc(C#N)ccc21 | inactive | inactive | inactive | inactive | inactive | inactive | inactive | inactive | – | – | – | inactive | inactive | inactive | inactive | inactive | – | inactive | inactive | –
6 | CCCCS | inactive | inactive | inactive | inactive | inactive | inactive | inactive | – | inactive | inactive | inactive | inactive | inactive | inactive | inactive | inactive | inactive | inactive | – | –
7 | Clc1nc(C(Cl)(Cl)Cl)c(Cl)c(Cl)c1Cl | 48.6 µM (active) | 21.7 µM (active) | inactive | inactive | inactive | inactive | inactive | inactive | inactive | inactive | inactive | – | – | inactive | inactive | – | inactive | inactive | – | –
8 | Cc1nc2ccccc2n1Cc1ccc(Cl)cc1 | 1.68 µM (active) | inactive | inactive | inactive | inactive | inactive | – | inactive | – | – | inactive | – | inactive | inactive | – | – | inactive | inactive | – | –
9 | CCCCCCCCCCCC(=O)Cl | inactive | inactive | inactive | inactive | inactive | inactive | inactive | – | – | – | inactive | inactive | inactive | inactive | inactive | inactive | inactive | inactive | – | –
10 | CCO[Si](C)(CCCOCC1CO1)OCC (centres undefined) | inactive | inactive | inactive | inactive | inactive | inactive | inactive | inactive | inactive | inactive | inactive | – | – | inactive | inactive | inactive | inactive | inactive | – | –
11 | CC1OC(=O)C(C)OC1=O (centres undefined) | inactive | inactive | inactive | inactive | inactive | inactive | inactive | inactive | inactive | inactive | inactive | – | inactive | inactive | inactive | inactive | inactive | – | inactive | –
12 | O=[N+]([O-])c1cccc(S(=O)(=O)NCCNS(=O)(=O)c2cccc([N+](=O)[O-])c2)c1 | inactive | inactive | inactive | – | inactive | inactive | inactive | inactive | – | inactive | inactive | – | inactive | – | inactive | – | inactive | inactive | inactive | inactive
13 | Nc1nc(N)nc(-c2cc(Cl)ccc2Cl)n1 | inactive | inactive | inactive | – | inactive | inactive | inactive | inactive | – | – | – | inactive | inactive | inactive | – | inactive | – | inactive | inactive | inactive
14 | CCCCCCCCCOC(=O)c1ccc(O)cc1 | 26.9 µM (active) | inactive | inactive | inactive | inactive | – | 18 µM (active) | inactive | inactive | inactive | inactive | inactive | 21.4 µM (active) | inactive | inactive | – | – | – | – | –
15 | CCCN(CCC)CCc1cccc2c1CC(=O)N2 | inactive | inactive | inactive | – | inactive | inactive | inactive | inactive | inactive | – | inactive | inactive | inactive | inactive | – | inactive | – | inactive | inactive | inactive
16 | Cc1c(N=C=O)cccc1N=C=O | inactive | inactive | inactive | – | inactive | inactive | inactive | inactive | inactive | inactive | inactive | inactive | inactive | inactive | inactive | – | inactive | inactive | inactive | inactive
